Experiment [1] in a line: binders of probe aFSTL3 on microarray, primary screen, stem cell growth factor project, biochemical, small-molecule microarray, fluorescence 635/667 (AID 1064).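 Also: measures binding of the biotinylated anti-FSTL3 antibody to printed compounds.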 As to conditions: higher = more signal.
Experiment [2] in a line: binders from COS7 lysate, DM2A8 probe, primary screen, torsin A project, cell lysate, small-molecule microarray, fluorescence 635/667 (AID 1065). The settings on record: higher = more signal, COS7 lysate expressing mutant human TOR1A.
Experiment [3] in a line: binders of probe aFGF2 on microarray, primary screen, stem cell growth factor project, biochemical, small-molecule microarray, fluorescence 635/667 (AID 1067).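 Also: measures binding of biotinylated aFGF2 protein to printed compounds on slides; z-score merges feature fluorescence and signal-to-noise across triplicate slides.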 The settings on record: higher = more signal.
The nature of experiment [4]: binders of probe aFGF10 on microarray, primary screen, stem cell growth factor project, biochemical, small-molecule microarray, fluorescence 635/667 (AID 1071).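 Also: score merges 667 nm spot intensity and signal to noise from triplicate slides.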 The settings on record: higher = more signal.
Experiment [5] addresses Neurogenic locus notch homolog protein 2 (Homo sapiens) (UniProt Q04721). The experiment is described as follows: Notch2 binders on small-molecule microarrays, primary screen, biochemical, small-molecule microarray, 635 nm fluorescence, stem cell growth factors (AID 1073). The settings on record: Notch2 binding, higher = more signal.
For experiment [6], the target named is Pro-neuregulin-1, membrane-bound isoform (Homo sapiens) (UniProt Q02297). Put plainly: NRG1 binders on small-molecule microarrays, primary screen, psychiatric disease protein project, biochemical, small-molecule microarray, fluorescence 635/667 (AID 1075).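 Also: score combines 667 nm spot fluorescence with signal to noise.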 As to conditions: NRG1 binding, 635 nm fluorescence, higher = more signal.
Sequence of Pro-neuregulin-1, membrane-bound isoform (Homo sapiens) (Q02297 whole entry, looked up, the tested form may be a part, canonical isoform): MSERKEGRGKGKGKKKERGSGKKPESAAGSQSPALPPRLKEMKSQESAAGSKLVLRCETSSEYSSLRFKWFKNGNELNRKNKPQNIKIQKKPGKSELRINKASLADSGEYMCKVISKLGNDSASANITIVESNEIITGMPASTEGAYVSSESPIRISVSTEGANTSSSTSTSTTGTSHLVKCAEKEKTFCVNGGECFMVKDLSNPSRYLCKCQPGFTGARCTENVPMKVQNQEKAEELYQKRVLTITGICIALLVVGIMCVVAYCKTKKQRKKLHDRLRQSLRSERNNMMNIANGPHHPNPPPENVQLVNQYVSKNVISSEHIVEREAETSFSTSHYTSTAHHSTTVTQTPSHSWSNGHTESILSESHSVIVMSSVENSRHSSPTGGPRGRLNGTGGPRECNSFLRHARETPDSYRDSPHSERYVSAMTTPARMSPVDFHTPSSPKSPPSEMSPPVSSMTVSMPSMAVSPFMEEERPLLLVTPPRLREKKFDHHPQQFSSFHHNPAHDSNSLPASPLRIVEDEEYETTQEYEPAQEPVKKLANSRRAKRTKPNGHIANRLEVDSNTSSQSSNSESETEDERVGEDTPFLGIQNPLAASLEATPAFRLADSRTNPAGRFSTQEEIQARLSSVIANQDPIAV
In experiment [7] the test system is Neuregulin-1 EGF-like domain. Put plainly: binders of neuregulin-1 EGF-like domain, primary screen, biochemical, small-molecule microarray, 635 nm fluorescence (AID 1081).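 Also: binding of the protein to compounds printed on small-molecule microarray slides.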 As to conditions: small-molecule microarray binding, higher = more signal.
The nature of experiment [8]: FRG1 promoter luciferase signal modulators, primary screen, FRG1 inhibition for FSHD, cell-based, C2C12 myotubes, firefly/Renilla luciferase, luminescence (AID 1084). The settings on record: higher = more signal, called active from +8 up or from −8 down.
Experiment [9] in a line: binders of probe aFST on microarray, primary screen, stem cell growth factor project, biochemical, small-molecule microarray, fluorescence 635/667 (AID 1086).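 Also: score merges 667 nm fluorescence with signal-to-noise of each printed compound spot.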 As to conditions: higher = more signal.
Experiment [10] is described as follows: binders of probe aHhip on microarray, primary screen, stem cell growth factor project, biochemical, small-molecule microarray, fluorescence 635/667 (AID 1087).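 Also: score merges spot fluorescence at 667nm with spot signal to noise ratio.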 As to conditions: higher = more signal.

Calls of active or inactive are those of the source.

Sequence of Neurogenic locus notch homolog protein 2 (Homo sapiens) (Q04721 whole entry, looked up, canonical isoform): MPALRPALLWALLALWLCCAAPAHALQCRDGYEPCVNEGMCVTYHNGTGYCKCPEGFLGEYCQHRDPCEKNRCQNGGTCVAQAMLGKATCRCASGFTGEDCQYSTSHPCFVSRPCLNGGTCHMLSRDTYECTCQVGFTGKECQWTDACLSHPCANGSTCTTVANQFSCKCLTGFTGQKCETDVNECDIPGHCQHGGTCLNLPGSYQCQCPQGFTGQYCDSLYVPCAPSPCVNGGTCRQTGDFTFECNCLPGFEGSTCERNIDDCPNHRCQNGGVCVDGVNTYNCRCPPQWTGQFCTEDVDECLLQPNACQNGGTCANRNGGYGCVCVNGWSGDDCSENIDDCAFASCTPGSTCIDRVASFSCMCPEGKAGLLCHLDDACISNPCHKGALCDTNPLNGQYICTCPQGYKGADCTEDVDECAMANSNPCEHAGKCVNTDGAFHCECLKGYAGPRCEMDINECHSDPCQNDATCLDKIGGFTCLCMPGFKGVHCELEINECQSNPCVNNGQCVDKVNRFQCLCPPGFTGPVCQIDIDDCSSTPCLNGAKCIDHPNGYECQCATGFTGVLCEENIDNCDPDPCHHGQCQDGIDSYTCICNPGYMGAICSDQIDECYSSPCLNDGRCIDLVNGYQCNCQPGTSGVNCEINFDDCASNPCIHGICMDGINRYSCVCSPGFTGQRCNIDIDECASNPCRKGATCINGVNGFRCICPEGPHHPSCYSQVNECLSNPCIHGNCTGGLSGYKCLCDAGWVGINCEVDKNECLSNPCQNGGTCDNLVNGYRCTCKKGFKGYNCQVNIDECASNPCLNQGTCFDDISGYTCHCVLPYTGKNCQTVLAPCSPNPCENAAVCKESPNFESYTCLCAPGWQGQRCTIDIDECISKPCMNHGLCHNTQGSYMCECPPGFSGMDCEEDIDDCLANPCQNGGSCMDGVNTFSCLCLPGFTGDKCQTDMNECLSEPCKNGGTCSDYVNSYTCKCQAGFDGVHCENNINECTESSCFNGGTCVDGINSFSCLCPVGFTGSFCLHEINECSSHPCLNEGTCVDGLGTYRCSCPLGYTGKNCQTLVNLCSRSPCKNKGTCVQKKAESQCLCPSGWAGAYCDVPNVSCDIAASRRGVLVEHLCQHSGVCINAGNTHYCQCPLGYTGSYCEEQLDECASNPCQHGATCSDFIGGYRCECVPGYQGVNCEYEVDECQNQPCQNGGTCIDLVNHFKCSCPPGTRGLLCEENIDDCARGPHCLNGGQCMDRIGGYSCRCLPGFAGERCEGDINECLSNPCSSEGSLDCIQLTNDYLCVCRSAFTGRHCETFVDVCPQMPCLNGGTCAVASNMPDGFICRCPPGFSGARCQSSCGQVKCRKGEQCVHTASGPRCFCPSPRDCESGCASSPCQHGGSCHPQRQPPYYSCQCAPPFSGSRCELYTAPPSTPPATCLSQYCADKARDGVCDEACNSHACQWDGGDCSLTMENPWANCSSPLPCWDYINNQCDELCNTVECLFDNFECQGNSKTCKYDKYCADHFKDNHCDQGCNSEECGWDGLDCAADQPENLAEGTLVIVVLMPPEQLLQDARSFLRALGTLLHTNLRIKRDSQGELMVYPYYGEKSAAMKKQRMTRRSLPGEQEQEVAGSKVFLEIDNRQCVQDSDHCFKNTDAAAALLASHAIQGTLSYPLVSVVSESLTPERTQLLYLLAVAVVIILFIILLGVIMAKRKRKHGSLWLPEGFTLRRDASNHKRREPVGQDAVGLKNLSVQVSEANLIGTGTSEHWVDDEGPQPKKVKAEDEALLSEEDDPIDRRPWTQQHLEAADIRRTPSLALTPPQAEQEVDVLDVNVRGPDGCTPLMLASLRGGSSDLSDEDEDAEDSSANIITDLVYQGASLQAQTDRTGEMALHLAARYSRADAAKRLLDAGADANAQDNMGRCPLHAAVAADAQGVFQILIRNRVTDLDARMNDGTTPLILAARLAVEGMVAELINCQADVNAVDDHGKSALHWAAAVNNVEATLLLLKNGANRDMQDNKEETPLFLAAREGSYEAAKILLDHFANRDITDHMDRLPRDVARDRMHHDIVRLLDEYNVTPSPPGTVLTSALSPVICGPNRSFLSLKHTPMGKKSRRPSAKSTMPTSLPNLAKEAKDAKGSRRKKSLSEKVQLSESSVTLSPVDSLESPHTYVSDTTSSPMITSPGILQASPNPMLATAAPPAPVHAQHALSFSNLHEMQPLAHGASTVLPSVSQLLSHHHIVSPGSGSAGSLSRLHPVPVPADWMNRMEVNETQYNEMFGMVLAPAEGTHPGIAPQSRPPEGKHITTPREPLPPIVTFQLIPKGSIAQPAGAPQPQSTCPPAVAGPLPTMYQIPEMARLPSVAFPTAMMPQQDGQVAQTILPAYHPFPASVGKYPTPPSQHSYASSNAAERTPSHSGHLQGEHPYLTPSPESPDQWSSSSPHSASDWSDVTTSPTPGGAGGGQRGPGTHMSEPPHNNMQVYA

Turning to `O=C1NC(=O)C2C1C=CC(C(O)C(O)CO)N2Nc1ccccn1` (stereo not given), the composite z-score was -0.304 in [1]; -0.0729 in experiment [2]; -0.154 in experiment [3]; 0.383 in [4]; 0.864 in [5]; 0.548 in experiment [6]. Also, the composite z-score in experiment [7] is 0.515; in [9], 0.0126; in experiment [10] it was -0.191. For the same compound, the z-score in experiment [8] was -0.708 (inactive).
As to `COc1ccc([Si](C)(C)[C@H]2[C@H](CCO)O[C@@]3(C(=O)N(Cc4ccccc4)c4ccc(NC(=O)[C@H](C)O)cc43)[C@@H]2C)cc1`, the composite z-score in experiment [1] was -0.0382; in [2] it was 0.394; in [3], -0.0653; in [4], 1.12; in experiment [5], 0.855; in experiment [6], 0.638. Moreover, the composite z-score in [7] amounted to 1.18; in experiment [9], 0.239; in [10], 0.126. The z-score in [8] was -3.18 (inactive).
Consider `O=C1NC(=O)C2C1C=CC(C(O)c1ccc(F)cc1)N2Nc1ccc(Cl)cc1Cl` (stereo not given), for which the composite z-score is 0.848 in [1]; -0.335 in [2]; 0.103 in experiment [3]; 0.336 in [4]; 0.916 in experiment [5]; 1.8 in [6]. Also, the results for the composite z-score in experiment [7], in experiment [9] and in experiment [10] were 0.885, 0.0708 and -0.374, respectively. Also, in experiment [8], the z-score is -0.068 (inactive).
In the case of `CO[C@H]1O[C@H](CO)[C@@H](OC(=O)Nc2ccccc2)[C@@H]2OC(=O)[C@@H](Cc3ccccc3)C/C=C/C[C@H](Cc3ccccc3)C(=O)O[C@@H]12`, the composite z-score in experiment [1] was -0.263; in experiment [2], 1.24; in experiment [3], -0.0737; in experiment [4], 0.393; in experiment [5] it was -0.0327; in experiment [6], 0.379. Moreover, the figures for the composite z-score in experiment [7], in experiment [9] and in experiment [10] were 0.324, 0.241 and 0.176, respectively. Also, in experiment [8], the z-score is -0.461 (inactive).
In the case of `COc1ccc(-c2cc3c(c(CCc4ccccc4)n2)[Si](C(C)C)(C(C)C)O[C@H]3c2ccccc2)cn1`, the composite z-score in experiment [1] was -0.605; in [2], -0.678; in [3], -0.0754; in experiment [4] it was 0.0306; in experiment [5], 0.135; in experiment [6], 0.371. In addition, the results for the composite z-score in [7], in experiment [9] and in experiment [10] were -0.598, 0.16 and -0.164, respectively. The z-score in experiment [8] is 0.0071 (inactive).
For the compound `C=CCC(OC(C)=O)[C@@H]1[C@@H](N(Cc2ccc(-c3ccccc3)cc2)C(=O)Cc2ccc(OC)cc2)c2cc(OCCCO)ccc2N1C(=O)c1ccc2ccccc2c1` (stereo not given in full), the composite z-score is -0.286 in experiment [1]; 1.09 in experiment [2]; -0.0486 in [3]; 0.269 in experiment [4]; -0.238 in experiment [5]; -0.157 in [6]. In addition, the composite z-score was -0.659 in experiment [7], 0.544 in experiment [9] and -0.283 in [10]. The z-score in [8] was -0.808 (inactive).
As to `C=C(C(=O)CC[C@@H](OC(=O)c1cccnc1)c1cccc(OCCO)c1)C(C)C`, the composite z-score in experiment [1] was -0.512; in experiment [2] it was -0.0785; in experiment [3], -0.167; in experiment [4], 0.684; in experiment [5], -0.0786; in [6] it was -0.145. Further, the composite z-score in experiment [7] is -0.284; in [9], 0.267; in [10], -0.236. In addition, the z-score in experiment [8] is 1.2 (inactive).
Regarding `O=C(NC1CC1)[C@@H]1c2ccccc2C(=O)N(C2CCCCC2)[C@H]1c1ccc(CO)cc1`, the composite z-score in [1] was 0.954; in experiment [2], 0.642; in experiment [3], 0.0611; in experiment [4], -0.142; in experiment [5], 0.254; in experiment [6], 1.79. Besides, the composite z-score in experiment [7] is 1.29; in [9], 0.575; in experiment [10] it was -0.228. The z-score in experiment [8] was -0.601 (inactive).
With `C=CCC(OC(C)=O)[C@@H]1[C@@H](N(Cc2ccc(-c3ccccc3)cc2)C(=O)Cc2ccc(OC)cc2)c2cc(OCCCO)ccc2N1C(=O)Cc1ccc(OC)cc1` (stereo not given in full), the composite z-score in experiment [1] was 0.169; in experiment [2], 0.414; in [3] it was -0.0363; in experiment [4] it was 0.479; in experiment [5], -0.076; in [6] it was 0.851. The composite z-score in [7] came to 0.0142; in [9], 0.195; in [10], 0.411. Besides, the z-score in [8] was -1.5 (inactive).
On to `C=C(COC)C(=O)CC[C@H](OC(C)=O)c1ccccc1OCCO`, for which the composite z-score in experiment [1] was -0.0661; in [2] it was 0.697; in [3] it was -0.167; in experiment [4] it was 0.484; in experiment [5] it was -0.987; in experiment [6], -0.493. Besides, the composite z-score in [7] is 0.355; in experiment [9], -0.215; in [10], -0.0994. In addition, the z-score in [8] was -0.0831 (inactive).
For `CO[C@H]1O[C@H](CO)[C@@H](OC(=O)Nc2cccc(F)c2)[C@H](OC(=O)Nc2ccc3c(c2)OCO3)[C@@H]1OC(=O)Nc1ccc2c(c1)OCO2`, the composite z-score in experiment [1] was -0.0407; in experiment [2], 0.786; in experiment [3], 0.112; in experiment [4], 0.959; in experiment [5] it was 1.46; in experiment [6], 1.25. Moreover, the composite z-score in experiment [7] is 1.27; in experiment [9], 0.986; in experiment [10] it was 0.21. In addition, the z-score in experiment [8] was 4 (inactive).
Regarding `COC(=O)[C@@]1(Cc2ccc(F)cc2)[C@H]2c3cc(C(=O)N4CCCC4)n(Cc4ccc(OC(F)(F)F)cc4)c3C[C@H]2CN1C(=O)c1ccccc1`, the composite z-score in [1] was 0.262; in [2], -0.292; in experiment [3] it was 0.0336; in experiment [4], 0.334; in experiment [5], 1.08; in experiment [6], 0.621. Further, the composite z-score in experiment [7] is 0.71; in experiment [9] it was 0.401; in experiment [10], -0.0074. The z-score in experiment [8] is 1.45 (inactive).
Consider `COC(=O)C1=CC(c2ccc(CO)cc2)=CC(C2CC2)N(Cc2cc3c(cc2Br)OCO3)C=C1C(=O)OC` (stereo not given), for which the composite z-score turned out to be 0.131 in experiment [1]; 1.64 in [2]; 0.214 in experiment [3]; 1.25 in experiment [4]; 1.66 in experiment [5]; 1.97 in [6]. Further, the figures for the composite z-score in [7], in experiment [9] and in experiment [10] were 1.15, 0.559 and 0.0278, respectively. For the same compound, in [8], the z-score was -2.56 (inactive).
For the compound `C=C(C(=O)CC[C@H](OC(=O)c1ccccc1-c1ccccc1C(=O)O)c1ccc(OCCO)cc1)C(C)C`, the composite z-score is -0.525 in [1]; 0.166 in [2]; 0.0033 in [3]; 0.13 in experiment [4]; 0.214 in experiment [5]; 1.76 in experiment [6]. Besides, the figures for the composite z-score in [7], in experiment [9] and in experiment [10] were 1.26, 0.239 and -0.0994, respectively. Moreover, the z-score in [8] is 1.72 (inactive).
As to `O=C1C2C=CC(C(O)c3ccccn3)N(Nc3ccc([N+](=O)[O-])cc3)C2C(=O)N1c1ccccc1` (stereo not given), the composite z-score was found to be 0.0747 in experiment [1]; 0.369 in experiment [2]; 0.0447 in experiment [3]; 0.794 in experiment [4]; 1.33 in [5]; 1.82 in experiment [6]. Also, the figures for the composite z-score in experiment [7], in [9] and in experiment [10] were 1.31, 0.512 and -0.0645, respectively. Moreover, the z-score in experiment [8] is 0.678 (inactive).
With `COC(=O)C(CC#Cc1ccc2c(c1)[C@]1(C(=O)N2)[C@H](C(=O)N2CCN(c3ncccn3)CC2)[C@H]2C(=O)O[C@H](c3ccccc3)[C@H](c3ccccc3)N2[C@@H]1c1ccc(O)cc1)C(=O)OC`, the composite z-score in experiment [1] came out at 2.65; in experiment [2], 0.987; in experiment [3], 0.374; in [4], 1.01; in experiment [5], 1.53; in [6], 1.44. Besides, the composite z-score in [7] turned out to be 1.31; in experiment [9] it was 2.24; in [10], 0.102. Moreover, the z-score in [8] was 1.41 (inactive).
In the case of `C=CC[C@]12N=C(c3ccc(OCCCO)cc3)O[C@H]1c1ccccc1N(CCC)C2=O`, the composite z-score in [1] came to 1.08; in experiment [2], 1.02; in experiment [3] it was 0.239; in experiment [4], 0.367; in experiment [5] it was 0.481; in [6], 1.56. Moreover, the composite z-score in [7] was 1.35; in [9], 2; in experiment [10], -0.0961. Also, the z-score in experiment [8] is 0.43 (inactive).

The record behind these values is PubChem BioAssay.
